# Source: PubChem BioAssay (NCATS)
# Where “and” joins values, the source holds several entries; their conditions need not be identical. Equal values may be shown once. Results filed as inconclusive are left out. Calls of active or inactive are those of the source. Calls come from the whole dose curve. Bridge positions count the residues as written; N and C are the ends. Square brackets hold non-standard residues; d marks the D form. Peptide text beside a SMILES is read from it. hArg = N=C(N)NCCCC[C@H](N)C(=O)O; Mpa = O=C(O)CCS
# Assay: Cytotoxicity counterscreen for inhibitors of SARS-CoV-2 cell entry (AID 1645845); note: nearly all actives have a fitted effect of over 50% in size; for activity change, negative = cytotoxicity: % is set by controls: 0 for no effect and ±100 for the full control effect
# Details: cell viability (SARS-CoV-2 entry assay cells); series mostly up to 57.1 µM; activity change, negative = cytotoxicity: at the top concentration
# Outline: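 Counterscreen run in the same HEK293-ACE2 line as the pseudotyped-particle entry assay, without particles. Viability after 48 h at 37 C was read as ATP luminescence, scaled between cell-containing and cell-free wells.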
# Potency is the fitted concentration of half-maximal effect.
Compound,outcome,"activity change, negative = cytotoxicity",Potency
O=C1OC2(c3ccccc31)c1cc(I)c(O)c(I)c1Oc1c2cc(I)c(O)c1I,inactive,,
CCN1CCCC(OC(=O)C(c2ccccc2)c2ccccc2)C1 (stereo not drawn),,-19.7% (inactive),
OC(CCN1CCCCC1)(c1ccccc1)C1CC2C=CC1C2 (stereo not drawn),,,inactive
CCO[C@@H]1O[C@H](C(COCc2ccccc2)OCc2ccccc2)[C@H](OCc2ccccc2)[C@H]1O (stereo partly drawn),,-17% (inactive),
COCCc1ccc(OCC(O)CNC(C)C)cc1 (stereo not drawn),,-6.54% (inactive),
CC(C)C(=O)OCc1cccc(OC(=O)[C@@H]2N3C(=O)[C@@H](NC(=O)Cc4ccccc4)[C@H]3SC2(C)C)c1,inactive,,
C1CCN2C[C@@H]3C[C@@H](CN4CCCC[C@@H]34)[C@H]2C1,,4.19% (inactive),
O=C1NC2CCCCN2C12CCN(CCCN1c3ccccc3CCc3ccc(Cl)cc31)CC2 (stereo not drawn),,-27% (inactive),
CC1=CC(=O)c2ccccc2C1=O,,-23% (inactive),
Cc1cccc(CN2CCN(C(c3ccccc3)c3ccc(Cl)cc3)CC2)c1 (stereo not drawn),inactive,,
OC1C(O)C(O)C(O)C(O)C1O (stereo not drawn),,1.16% (inactive),
C[C@@H](CN(C)C)CN1c2ccccc2Sc2ccccc21,inactive,,
Cc1cc2nc3ccc(=[N+](C)C)cc-3sc2cc1N,,,22.4 µM (active)
O=C(Nc1ccccc1)OCC(CN1CCCCC1)OC(=O)Nc1ccccc1 (stereo not drawn),,-7.51% (inactive),
Nc1nc2ncc(CNc3ccc(C(=O)N[C@@H](CCC(=O)O)C(=O)O)cc3)nc2c(=O)[nH]1,inactive,,
C[C@]12CCC(=O)C=C1[C@@H]1C[C@@H]1[C@H]1[C@@H]3[C@@H]4C[C@@H]4[C@@]4(CCC(=O)O4)[C@@]3(C)CC[C@@H]12,,-16.9% (inactive),
CN(C)CCN(Cc1ccccc1)c1ccccn1,inactive,,
CCCOc1ccc2nc(NC(=O)OC)[nH]c2c1,,-33% (inactive),
NC(=O)[C@@H]1CSSCCC(=O)N[C@@H](CCCCN=C(N)N)C(=O)NCC(=O)N[C@@H](CC(=O)O)C(=O)N[C@@H](Cc2c[nH]c3ccccc23)C(=O)N2CCC[C@H]2C(=O)N1 ([Mpa][hArg]GDWPC-NH2; disulfide 1-7),inactive,,
Cc1ccc(O)cc1,,2.54% (inactive),
COC(=O)Nc1nc2ccc(S(=O)c3ccccc3)cc2[nH]1 (stereo not drawn),,,inactive

# Assay: Primary qHTS to identify inhibitors of SARS-CoV-2 cell entry (AID 1645846); note: nearly all actives have a fitted effect of over 45% in size
# Details: SARS-CoV-2 pseudovirus cell entry assay, luminescence; activity change, negative = inhibition: at 57.1 µM (top of the series) unless noted; series mostly up to 57.1 µM
# Outline: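 Using luciferase-reporting pseudoviruses carrying Wuhan-Hu-1 spike, the screen tracks entry into stably ACE2-expressing cells over 48 hr. Activity is expressed relative to spike particles versus particles lacking any fusion protein.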
Compound,"activity change, negative = inhibition",outcome,Potency
Cc1c(-c2ccccc2)oc2c(C(=O)OCCN3CCCCC3)cccc2c1=O,-5.61%,,
C[C@@H]1C[C@H]2[C@@H]3CCC4=CC(=O)C=C[C@]4(C)[C@@]3(F)[C@@H](O)C[C@]2(C)[C@@]1(O)C(=O)COC(=O)c1ccncc1,,inactive,
CCOC(=O)c1ccc(NC(=O)CN2CCCCC2)cc1,-7.85%,,
CC(C)(C)NCC(O)COc1cccc2c1CCC(=O)N2 (stereo not drawn),,inactive,
CCN(CC)CCOc1ccc(Cc2ccccc2)cc1,,,25.1 µM (active)
CCN1CCCC(OC(=O)C(c2ccccc2)c2ccccc2)C1 (stereo not drawn),-0.255%,,
COCCc1ccc(OCC(O)CNC(C)C)cc1 (stereo not drawn),-1.24%,,
C1CCN2C[C@@H]3C[C@@H](CN4CCCC[C@@H]34)[C@H]2C1,-16.5%,,
OC1C(O)C(O)C(O)C(O)C1O (stereo not drawn),-22.4%,,
Nc1nc2ncc(CNc3ccc(C(=O)N[C@@H](CCC(=O)O)C(=O)O)cc3)nc2c(=O)[nH]1,,inactive,
C[C@]12CCC(=O)C=C1[C@@H]1C[C@@H]1[C@H]1[C@@H]3[C@@H]4C[C@@H]4[C@@]4(CCC(=O)O4)[C@@]3(C)CC[C@@H]12,0.82% and 2.72%,,
Cc1ccc(O)cc1,-24.6%,,
